Screens deposited in PubChem by several laboratories.
The list is not random: actives were taken first. Their share in the collection is about 3.8%.
NTR1 agonist – agonists of human NTR1, primary screen, imaging, U2OS cells, beta-arrestin-GFP, high content. Neurotensin receptor type 1 (Homo sapiens), P30989. NTR1-U2OS beta-arrestin-GFP spot imaging, agonist mode. activation, % at 20 µM. 330,000 tested, 0.17% active. AID 493036, 2011;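 active = activation at or above 40% of the spot to cytoplasm intensity ratio, with at least 20 cells analyzed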
Target sequence (P30989 whole entry, looked up): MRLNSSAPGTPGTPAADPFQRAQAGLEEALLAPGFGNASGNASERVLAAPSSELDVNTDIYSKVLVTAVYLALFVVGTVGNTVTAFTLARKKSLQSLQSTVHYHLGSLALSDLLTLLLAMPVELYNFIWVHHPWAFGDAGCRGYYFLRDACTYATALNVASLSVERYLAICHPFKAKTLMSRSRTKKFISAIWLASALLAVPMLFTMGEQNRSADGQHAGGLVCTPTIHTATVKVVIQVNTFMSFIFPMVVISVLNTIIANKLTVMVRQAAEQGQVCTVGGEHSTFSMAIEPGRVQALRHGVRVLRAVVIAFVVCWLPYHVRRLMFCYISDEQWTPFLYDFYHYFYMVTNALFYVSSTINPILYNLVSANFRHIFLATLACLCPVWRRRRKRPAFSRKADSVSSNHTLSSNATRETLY
A1 inh – caspase 3/7 activation in MEF A1-2A-BIM cells, primary screen, A1 inhibitor project, cell-based, luminescence, HTS | Caspase-Glo 3/7 luminescence, 3 h; percent of clofoctol response, vehicle zero | caspase activation, % (concentration not given with the values) | 330,000 tested, 0.066% active;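 active = over half of replicate activation scores above 10%, or exactly half above 10 with the replicate mean above 10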
Beta cell apopt – inhibitors of cytokine-induced beta cell apoptosis, primary screen, luminescence. INS-1E cytokine-induced death, ATP luminescence, 48 h; percent of positive-control rescue, neutral wells zero. protection from apoptosis, % (concentration not given with the values). 300,000 tested, 0.8% active;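 active = Every replicate reaches about 75%, or at least half do and their mean reaches it too, limit read from the data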;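 also: higher means more ATP so stronger rescue from cytokine killing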
Jurkat NFkB inh – inhibitors of induced NF-kB luciferase reporter, primary screen, TCR NF-kB activation inhibitor project, cell-based, luminescence, uHTS | inhibition, % at 4 µM | 330,000 tested, 0.53% active | AID 435003, 2010 | Jurkat, PMA/ionomycin-induced NF-kB luciferase reporter; in the data active = inhibition above about 50%
Mdm2 MdmX PPI – inhibitors of human Mdm2-MdmX association, primary screen, cell-based, luminescence, split luciferase, SaOS-2, uHTS | Protein Mdm4 (Homo sapiens) + E3 ubiquitin-protein ligase Mdm2 (Homo sapiens), … | SaOS-2 split-luciferase Mdm2/MdmX complementation | inhibition, % at 8 µM | 330,000 tested, 3% active;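 active = inhibition of at least 50% at 8 µM in the primary screen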
697 NFkB inh – inhibitors of PMA/ionomycin-induced NF-kB reporter, 697 cells, primary screen, B-cell NF-kB inhibitor project, cell-based, luminescence, uHTS; 697 B-cell NF-kB luciferase reporter, 16 h; inhibition, % at 4 µM; 330,000 tested, 0.33% active; AID 435022, 2010; in the data active = inhibition above about 35%
Mdm2-MdmX conf – Mdm2-MdmX complex disruptors, retested hits, confirmation, luminescence, single concentration. shares compounds with Mdm2 MdmX PPI. Mdm2-MdmX binding, luminescent assay. inhibition, % at 8 µM. 10,000 tested, 55% active. AID 489028, 2010; in the data active = inhibition above about 40%
FLuc counter – full-length luciferase signal inhibition, confirmation, counter-screen for Mdm2/MdmX interaction inhibitor project, cell-based, single concentration, SaOS-2; shares compounds with Mdm2 MdmX PPI; SaOS-2 full-length luciferase counterscreen, luminescence; inhibition, % at 8 µM; 6,200 tested, 77% active;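 active = mean inhibition at 8 µM reaching about 37%, which flags the compound as non-specific, limit read from the data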;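 also: p53-null SaOS-2 cells with luciferase driven by a doxycycline-inducible promoter; compound on cells about two nights before reading with doxycycline added after day one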
Numbers stand for hits; – = inactive; ? = inconclusive; · = not tested or not shown.

SMILES | NTR1 agonist | A1 inh | Beta cell apopt | Jurkat NFkB inh | Mdm2 MdmX PPI | 697 NFkB inh | Mdm2-MdmX conf | others
O=C(N/N=C/C(Cl)=C/c1ccc([N+](=O)[O-])cc1)C(=O)Nc1ccccc1C(=O)O | – | – | – | – | – | – | ·
CC(C)(O)c1[nH]c2ccc(C(F)(F)F)cc2c1C(C)(C)O | – | – | – | – | – | – | ·
CN(C)c1ccc(C(=O)N/N=C/c2cc(Br)cc(Br)c2O)cc1 | – | – | – | – | 80 | – | 86 | FLuc counter=54
O=C(Nc1ccccc1)C1=C[C@@H](C2CCCCC2)C[C@@H](OCc2ccc(CO)cc2)O1 | – | – | – | – | 96 | – | 76 | FLuc counter=–
O=C(NCc1ccc(F)cc1)c1c2c(nc3ccccc13)CCN(Cc1ccccc1)C2 | – | – | – | – | – | – | ·
Cc1cnc(NC(=O)CN2CCN(c3ccccn3)CC2)s1 | – | – | 79 | – | 67 | – | 63 | FLuc counter=64
Oc1ccc(/C=N/Nc2nccnc2Cl)c(O)c1 | – | – | 75 | – | 57 | – | 73 | FLuc counter=39
N#Cc1ccccc1NC(=O)COC(=O)CN1C(=O)C2CCCCC2C1=O (centres undefined) | – | – | – | – | – | – | ·
O=C1c2ccccc2C(=O)N1COc1ccc(S(=O)(=O)N2CCOCC2)cc1[N+](=O)[O-] | – | – | – | – | – | – | ·
COc1ccc(NC(=O)Nc2nnc(-c3ccccc3SCc3ccccc3)s2)cc1 | – | – | – | – | – | – | ·
Cc1ccc2c(SCC(=O)NCc3ccco3)nc(-c3ccc(F)cc3)nc2c1 | – | – | – | – | 82.2 | – | –
C/C(N)=C(/C#N)C(=O)COC(=O)C1CSC2(c3ccc(F)cc3)CCC(=O)N12 (centres undefined) | – | – | – | – | – | – | ·
COc1ccc(C(=O)O/N=C(\N)Cc2cccs2)cc1OC | – | – | – | – | 86 | – | 51 | FLuc counter=68
Nc1c(C(=O)Nc2nc3ccccc3s2)sc2nc(-c3cccs3)ccc12 | – | – | – | – | 87 | – | –
CCOC(=O)N1CCN(C(=O)c2cc(COc3ccc4ncccc4c3)on2)CC1 | – | – | – | – | – | – | ·
Cc1ccc(C)c2[nH]c(=O)c(CN(CCN3CCCC3)C(=O)Nc3cccc(Cl)c3)cc12 | – | – | – | – | 55.4 | – | – | FLuc counter=38.1
O=C1N(c2ccccc2C(F)(F)F)O[C@@]1(c1ccccc1)C1CCCCC1 | – | – | – | – | 87.5 | – | 50.2 | FLuc counter=52.0
Cc1nn(C)c2ncc(C(=O)c3ccccc3O)cc12 | – | – | – | – | – | – | ·
CC(Oc1ccccc1F)c1nnc(SCC(=O)Nc2ccc(N3CCOCC3)cc2)o1 (centres undefined) | – | – | – | – | – | – | ·
O=C(Nc1ccccc1-c1nc2ccccc2s1)c1ccc(Br)o1 | – | – | – | – | 60 | – | –
C[C@H](CO)N1C[C@H](C)[C@@H](CN(C)S(C)(=O)=O)Oc2ccc(NC(=O)CCC(F)(F)F)cc2C1=O | – | ? | – | – | – | – | ·
CCOC(=O)c1sc(NC(=O)CN(CC(C)C)CC(C)C)c(C(=O)OCC)c1C | – | – | – | – | 61 | – | –
Cc1cc(Br)ccc1NC(=O)c1sc2ncnc(N3CCN(c4ccccn4)CC3)c2c1C | – | – | – | – | 59 | – | 49 | FLuc counter=59
COc1cc(/C=C2\SC(N)=NC2=O)ccc1O | – | – | · | – | 59.9 | – | 52.3 | FLuc counter=57.1
O=C(Cc1ccc(S(=O)(=O)N2CCOCC2)s1)Nc1cc(C(F)(F)F)cc(C(F)(F)F)c1 | – | – | – | – | 56.4 | – | –
SMILES | NTR1 agonist | A1 inh | Beta cell apopt | Jurkat NFkB inh | Mdm2 MdmX PPI | 697 NFkB inh | Mdm2-MdmX conf | others
O=C(CNC(=O)c1ccco1)OCc1ccccc1Cl | – | – | – | – | – | – | ·
O=C(c1ccc([N+](=O)[O-])o1)N1CCN(Cc2ccccc2)CC1 | – | – | – | – | – | – | ·
Cc1ccc(S(=O)(=O)N2CCCC2CNC(=O)C(=O)NCCN2CCOCC2)cc1 (centres undefined) | – | – | – | – | – | – | ·
CC(NCCCOc1cccc2ccccc12)c1ccccc1 (centres undefined) | – | – | · | – | 58.1 | – | –
COc1ccc(NC(=O)c2cc(S(=O)(=O)N3CCc4ccccc43)cn2C)cc1 | – | – | – | – | – | – | ·
Cc1cc(N/N=C/c2c(O)ccc3ccccc23)nc(-c2ccccc2O)n1 | – | – | 88.7 | – | 61.0 | – | 53.2 | FLuc counter=39.3
Cc1cc(OC(F)F)ccc1NC(=S)NC1CCCC1 | – | – | – | – | – | – | ·
COC(=O)Nc1ccc(S(=O)(=O)N2CCCCC2C(=O)O)cc1 (centres undefined) | – | – | – | – | – | – | ·
O=c1cc(Nc2ccc3c(c2)OCCO3)[nH]c(=O)n1C1CCCCC1 | – | – | – | – | 55 | – | 53 | FLuc counter=58
COc1cccc(CNC(=O)CCNC(=O)C2CCN(S(=O)(=O)c3ccccc3)CC2)c1 | – | – | · | – | – | – | ·
CC(C)OC(=O)c1cc2c(ccn2C)n1CC(=O)N(Cc1ccccc1)c1ccc(F)cc1 | – | – | – | – | 79.5 | – | 55.7 | FLuc counter=75.8
CC(C)C(NC(=O)/C=C/c1cccc([N+](=O)[O-])c1)C(C)C | – | – | – | – | – | – | ·
COc1ccc([C@@H]2[C@@H]3C(=O)N(C(C)(C)C)C(=O)[C@@H]3[C@]3(Cc4ccccc4)C(=O)N(c4ccc(Br)cc4)C(=O)N23)cc1 | – | – | – | – | 63 | – | 71 | FLuc counter=–
Cc1nc(SCC(=O)Nc2ccccc2C(F)(F)F)c2c(=O)n(C)c(=O)n(C)c2n1 | – | – | · | – | 95.0 | – | –
COc1ccc(OCCn2cc(/C=C(\C#N)C(=O)NCc3ccco3)c3ccccc32)cc1 | – | – | – | – | 75 | – | 42 | FLuc counter=51
Cn1ncc(Cl)c1C(=O)NC1CCCC1 | – | – | – | – | – | – | ·
CCOC(=O)c1ccc(NC(=O)Cn2ncc(Cl)c(Cl)c2=O)cc1 | – | – | – | – | 88.7 | – | 100.2 | FLuc counter=51.4
